Test results published in PubChem BioAssay (NCATS).
Results filed as inconclusive are left out. Activity calls are given as the source filed them. Calls follow the shape of the dose curve; as a rule, active = well fitted cell-killing curve with a large enough effect; inconclusive = small, poorly fitted or top-dose-only effect, or effect the other way; inactive = flat fitted curve, though single readings scatter.

Key:
Experiment in all cases: Primary qHTS to identify gynecologic anti-cancer compounds using libraries of approved drugs and bioactive compounds (AID 1345084); also: nearly all actives have a fitted effect of over 55% in size
C33A = details: Gynecologic cancer cell panel viability, ATPlite luminescence, 48 h; series mostly up to 57.5 µM
In short: (§1)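 Cell viability after 48 h drug treatment, ATPlite luminescence readout; five doses.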

CAOV3 = details: Gynecologic cancer cell panel viability, ATPlite luminescence, 48 h; series mostly up to 57.5 µM
In short: as §1

CASKI = details: Gynecologic cancer cell panel viability, ATPlite luminescence, 48 h; series mostly up to 57.5 µM
In short: as §1

Es-2 = details: Gynecologic cancer cell panel viability, ATPlite luminescence, 48 h; series mostly up to 57.5 µM
In short: as §1

HeLa = details: Gynecologic cancer cell panel viability, ATPlite luminescence, 48 h; series mostly up to 57.5 µM
In short: as §1

Hek293T = details: Gynecologic cancer cell panel viability, ATPlite luminescence, 48 h, control line for the selectivity index; series mostly up to 57.5 µM
In short: as §1

JEG-3 = details: Gynecologic cancer cell panel viability, ATPlite luminescence, 48 h; series mostly up to 57.5 µM
In short: as §1

OV90 = details: Gynecologic cancer cell panel viability, ATPlite luminescence, 48 h; series mostly up to 57.5 µM
In short: as §1

PA-1 = details: Gynecologic cancer cell panel viability, ATPlite luminescence, 48 h; series mostly up to 57.5 µM
In short: as §1

SKOV3 = details: Gynecologic cancer cell panel viability, ATPlite luminescence, 48 h; series mostly up to 57.5 µM
In short: as §1

Tov-21-G = details: Gynecologic cancer cell panel viability, ATPlite luminescence, 48 h; series mostly up to 57.5 µM
In short: as §1

Tov112D = details: Gynecologic cancer cell panel viability, ATPlite luminescence, 48 h; series mostly up to 57.5 µM
In short: as §1
% is scaled to controls: 0 for no effect and ±100 for the full control effect.

CC(C)(C)NC(=O)[C@@H](c1cccnc1)N(C(=O)c1ccco1)c1ccc(C(C)(C)C)cc1
inactive: Potency (C33A) | Potency (CAOV3) | Potency (CASKI) | Potency (Es-2) | Potency (HeLa) | Potency (Hek293T) | Potency (JEG-3) | Potency (OV90) | Potency (PA-1) | Potency (SKOV3) | Potency (Tov-21-G) | Potency (Tov112D)

Cc1oc2ccccc2c1CNC(=O)NCc1cccs1
inactive: Potency (C33A) | Potency (CAOV3) | Potency (CASKI) | Potency (Es-2) | Potency (HeLa) | Potency (Hek293T) | Potency (JEG-3) | Potency (OV90) | Potency (PA-1) | Potency (SKOV3) | Potency (Tov-21-G) | Potency (Tov112D)

C[C@@H]1O[C@@H](O[C@H]2[C@H](O[C@H]3CC[C@@]4(C)C(CC[C@]5(C)C4C=C[C@]46OC[C@@]7(CCC(C)(C)C[C@H]74)[C@@H](O)C[C@]65C)[C@]3(C)CO)O[C@H](CO)[C@@H](O)[C@@H]2O[C@@H]2O[C@H](CO)[C@@H](O[C@@H]3O[C@@H](C)[C@H](O)[C@@H](O)[C@H]3O)[C@H](O)[C@H]2O)[C@H](O)[C@H](O)[C@H]1O (stereo partly specified)
inactive: activity change, negative = cytotoxicity (C33A) -24.9% [at 11.6 µM] | activity change, negative = cytotoxicity (CAOV3) -6.89% [at 11.6 µM] | activity change, negative = cytotoxicity (CASKI) -6.58% [at 11.6 µM] | activity change, negative = cytotoxicity (Es-2) -4.56% [at 11.6 µM] | activity change, negative = cytotoxicity (HeLa) -11.4% [at 11.6 µM] | activity change, negative = cytotoxicity (Hek293T) -7.26% [at 11.6 µM] | activity change, negative = cytotoxicity (JEG-3) -0.552% [at 11.6 µM] | activity change, negative = cytotoxicity (OV90) -28.6% [at 11.6 µM] | activity change, negative = cytotoxicity (PA-1) -23.2% [at 11.6 µM] | activity change, negative = cytotoxicity (SKOV3) -29.1% [at 11.6 µM] | activity change, negative = cytotoxicity (Tov-21-G) -25.6% [at 11.6 µM] | activity change, negative = cytotoxicity (Tov112D) -4.43% [at 11.6 µM]

CC1=CC(=O)[C@H]2C(C)(C)CCC[C@]2(C)[C@@]1(O)CO
inactive: Potency (C33A) | Potency (CAOV3) | Potency (CASKI) | Potency (Es-2) | Potency (HeLa) | Potency (Hek293T) | Potency (JEG-3) | Potency (OV90) | Potency (PA-1) | Potency (SKOV3) | Potency (Tov-21-G) | Potency (Tov112D)

CC(=O)O[C@H]1CC[C@H](C)[C@@]2(C)[C@H](OC(C)=O)c3c(C)coc3C(=O)[C@H]12
inactive: Potency (C33A) | Potency (CAOV3) | Potency (CASKI) | Potency (Es-2) | Potency (HeLa) | Potency (Hek293T) | Potency (JEG-3) | Potency (OV90) | Potency (PA-1) | Potency (SKOV3) | Potency (Tov-21-G) | Potency (Tov112D)

C[C@@H]1O[C@@H](O[C@@H]2CO[C@@H](O[C@H]3CC[C@@]4(C)C(CC[C@]5(C)C4CC=C4[C@@H]6CC(C)(C)CC[C@]6(C(=O)O[C@@H]6O[C@H](CO)[C@@H](O)[C@H](O)[C@H]6O)CC[C@]45C)[C@]3(C)CO)[C@H](O)[C@H]2O[C@@H]2O[C@H](CO)[C@@H](O)[C@H](O)[C@H]2O)[C@H](O)[C@H](O)[C@H]1O (stereo partly specified)
inactive: activity change, negative = cytotoxicity (C33A) 16.4% [at 11.6 µM] | activity change, negative = cytotoxicity (CAOV3) 15.5% [at 11.6 µM] | activity change, negative = cytotoxicity (CASKI) 3.56% [at 11.6 µM] | activity change, negative = cytotoxicity (Es-2) 19.8% [at 11.6 µM] | activity change, negative = cytotoxicity (HeLa) -1.12% [at 11.6 µM] | activity change, negative = cytotoxicity (Hek293T) -12.7% [at 11.6 µM] | activity change, negative = cytotoxicity (JEG-3) -4.12% [at 11.6 µM] | activity change, negative = cytotoxicity (OV90) -13.3% [at 11.6 µM] | activity change, negative = cytotoxicity (PA-1) -2.56% [at 11.6 µM] | activity change, negative = cytotoxicity (SKOV3) 6.8% [at 11.6 µM] | activity change, negative = cytotoxicity (Tov-21-G) 4.72% [at 11.6 µM] | activity change, negative = cytotoxicity (Tov112D) 0.619% [at 11.6 µM]

O=C(O)c1cn(C2CC2)c2cc(N3C[C@@H]4C[C@H]3CN4)c(F)cc2c1=O
inactive: Potency (C33A) | Potency (CAOV3) | Potency (CASKI) | Potency (Es-2) | Potency (HeLa) | Potency (Hek293T) | Potency (JEG-3) | Potency (OV90) | Potency (PA-1) | Potency (SKOV3) | Potency (Tov-21-G) | Potency (Tov112D)

C/C=C(\C)C(=O)O[C@@H]1CC2[C@@H](CC=C3C[C@@H](O[C@H]4C[C@H](OC)[C@H](O[C@H]5C[C@H](OC)[C@H](O[C@@H]6O[C@H](C)[C@@H](O[C@H]7C[C@H](OC)[C@H](O[C@@H]8O[C@H](CO)[C@@H](O)[C@H](O)[C@H]8O)[C@@H](C)O7)[C@H](OC)[C@H]6O)[C@@H](C)O5)[C@@H](C)O4)CC[C@@]32C)[C@@]2(O)CC[C@H](C(C)=O)[C@@]12C (stereo partly specified)
inactive: activity change, negative = cytotoxicity (C33A) 1.36% [at 6.55 µM] | activity change, negative = cytotoxicity (CAOV3) 9.95% [at 6.55 µM] | activity change, negative = cytotoxicity (CASKI) 2.06% [at 6.55 µM] | activity change, negative = cytotoxicity (Es-2) -1.14% [at 6.55 µM] | activity change, negative = cytotoxicity (HeLa) -0.318% [at 6.55 µM] | activity change, negative = cytotoxicity (Hek293T) -2.04% [at 6.55 µM] | activity change, negative = cytotoxicity (JEG-3) -4.6% [at 6.55 µM] | activity change, negative = cytotoxicity (OV90) -1.27% [at 6.55 µM] | activity change, negative = cytotoxicity (PA-1) -4.92% [at 6.55 µM] | activity change, negative = cytotoxicity (SKOV3) -3.56% [at 6.55 µM] | activity change, negative = cytotoxicity (Tov-21-G) -5.17% [at 6.55 µM] | activity change, negative = cytotoxicity (Tov112D) 5.73% [at 6.55 µM]

CSc1ccc(C(=O)N[C@@H]2CCCC[C@@H]2NC(=O)CNC(=O)c2cc(C(F)(F)F)ccc2NC(=O)NC(C)C)cc1
inactive: Potency (C33A) | Potency (CAOV3) | Potency (CASKI) | Potency (Es-2) | Potency (HeLa) | Potency (Hek293T) | Potency (JEG-3) | Potency (OV90) | Potency (PA-1) | Potency (SKOV3) | Potency (Tov-21-G) | Potency (Tov112D)

CC(=O)O[C@@H]1C[C@@H](OC(C)=O)C(C)(C)/C=C/[C@H](C)[C@H](OC(C)=O)[C@@]2(O)C[C@H](C)[C@H](OC(=O)c3ccccc3)[C@@H]2/C=C/1C
inactive: Potency (C33A) | Potency (CAOV3) | Potency (CASKI) | Potency (Es-2) | Potency (HeLa) | Potency (Hek293T) | Potency (JEG-3) | Potency (OV90) | Potency (PA-1) | Potency (SKOV3) | Potency (Tov-21-G) | Potency (Tov112D)

CC1=CC(=O)C2C(C)(C)CCC[C@]2(C)[C@H]1CO (stereo partly specified)
inactive: Potency (C33A) | Potency (CAOV3) | Potency (CASKI) | Potency (Es-2) | Potency (HeLa) | Potency (Hek293T) | Potency (JEG-3) | Potency (OV90) | Potency (PA-1) | Potency (SKOV3) | Potency (Tov-21-G) | Potency (Tov112D)

CN[C@@H]1[C@H](O[C@H]2[C@H](O[C@@H]3[C@@H](O)[C@H](O)[C@@H](N=C(N)N)[C@H](O)[C@H]3N=C(N)N)O[C@@H](C)[C@]2(O)C=O)O[C@@H](CO)[C@H](O)[C@H]1O
inactive: Potency (C33A) | Potency (CAOV3) | Potency (CASKI) | Potency (Es-2) | Potency (HeLa) | Potency (Hek293T) | Potency (JEG-3) | Potency (OV90) | Potency (PA-1) | Potency (SKOV3) | Potency (Tov-21-G) | Potency (Tov112D)

COc1ccc(-c2c(-c3cc(C(=O)O)ccn3)ncn2C)cc1
inactive: Potency (C33A) | Potency (CAOV3) | Potency (CASKI) | Potency (Es-2) | Potency (HeLa) | Potency (Hek293T) | Potency (JEG-3) | Potency (OV90) | Potency (PA-1) | Potency (SKOV3) | Potency (Tov-21-G) | Potency (Tov112D)
